From PubChem
Tau fluor counter: counter-screen for tau fibril formation inhibitors; AID 1463; 280,000 compounds, 0.93% hits; tau K18 P301L Alexa594 fluorescence, heparin fibrillization; Potency, µM (doses to about 57.7 µM), for inactives: at the top dose activity change, negative = decrease; also: potency is read from the fitted curve at half-maximal effect; % is scaled to controls: 0 for no effect and ±100 for the full control effect; nearly all actives have a fitted effect of over 55% in size
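Human K18 P301L tau (15 uM unlabeled plus 0.24 uM Alexa 594-labeled, final) in 100 mM sodium acetate pH 7 was mixed with compound and 20 uM heparin and incubated 6 hr at 37 C.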
Tau fibril ThT: blocks human tau fibril formation measured by thioflavin T; AID 1460; 270,000 compounds, 2.1% hits; P10636; Potency, µM (top dose mostly 57.4 µM), inactives show at the highest dose activity, negative = inhibition, actives largely listed as inhibitors; recombinant tau K18 P301L (four-repeat tau fragment), heparin-induced fibrillization, ThT fluorescence; also: potency is read from the fitted curve at half-maximal effect; % is scaled to controls: 0 for no effect and ±100 for the full control effect; nearly all actives have a fitted effect of over 55% in size
Target sequence (P10636 561-689 P618L limits assumed): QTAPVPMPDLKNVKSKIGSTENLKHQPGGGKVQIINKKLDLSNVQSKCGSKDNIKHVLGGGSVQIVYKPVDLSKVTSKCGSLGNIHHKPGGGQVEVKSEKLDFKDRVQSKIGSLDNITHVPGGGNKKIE
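In this qHTS, human K18 P301L tau is incubated with compound and heparin for 6 hr at 37 C, and Thioflavin T fluorescence then reports fibril load.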
CBFb RUNX1 block: CBF-beta/RUNX1 interaction disruption. Q01196+Q13951. AlphaScreen CBFb-His/RUNX1-biotin binding, biochemical. 230,000 tested, under 10 active. Potency, µM (highest dose often 59.8 µM), for inactives: at the highest dose activity, negative = inhibition, actives largely listed as inhibitors; also: % of control where 0% means no effect
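AlphaScreen proximity signal reports loss of binding between His-tagged CBF-beta and biotin-labelled RUNX1, each at 30 nM. Proteins are pre-associated for 20 minutes, compounds added for 15 minutes, then beads for 90 minutes, all at ambient temperature.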
LMNA splice mod: LMNA splicing modulation; HeLa LMNA splicing GFP/RFP minigene ratio, 48 h; AID 1487; 200,000 compounds, 0.01% hits; Potency, µM (series often up to 46.1 µM), for inactives: top-dose ratio change, negative = inhibition, most hits filed as inhibitors; active = well fitted inhibition curve with a large enough effect in the signal ratio, with a control signal flat, not every such curve was filed as active; inconclusive = small, poorly fitted or top-dose-only effect, or effect the other way, or a change in a side signal; the % refers to the signal ratio; also: potency is read from the fitted curve at half-maximal effect; % is scaled to controls: 0 for no effect and ±100 for the full control effect
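S3 HeLa stable clones carrying a lamin A-EGFP splicing minigene plus DsRed2 were seeded at 600 cells/well in Opti-MEM with 2% FBS, pin-dosed and incubated 48 h at 37°C. Acumen cytometry (488 nm) gave the GFP/RFP total-intensity ratio.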
JMJD2E inh: blocks human JMJD2E demethylase activity. JMJD2E catalytic domain, FDH-coupled NADH fluorescence (FDH is formaldehyde dehydrogenase). Potency, µM (titrated, usually from 57.1 µM), for inactives: at the highest dose activity change, negative = inhibition, most hits filed as inhibitors. B2RXH2. 230,000 compounds, 1.6% hits; active = well fitted inhibition curve with a large enough effect, not every such curve was filed as active; inconclusive = small, poorly fitted or top-dose-only effect, or another doubt; inactive = no such curve, though single readings can be large or run the other way;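 also: potency is read from the fitted curve at half-maximal effect; 0% = wells with enzyme and -100% = buffer wells without enzyme; nearly all actives have a fitted effect of over 50% in size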
Target sequence (B2RXH2 1-337 limits assumed): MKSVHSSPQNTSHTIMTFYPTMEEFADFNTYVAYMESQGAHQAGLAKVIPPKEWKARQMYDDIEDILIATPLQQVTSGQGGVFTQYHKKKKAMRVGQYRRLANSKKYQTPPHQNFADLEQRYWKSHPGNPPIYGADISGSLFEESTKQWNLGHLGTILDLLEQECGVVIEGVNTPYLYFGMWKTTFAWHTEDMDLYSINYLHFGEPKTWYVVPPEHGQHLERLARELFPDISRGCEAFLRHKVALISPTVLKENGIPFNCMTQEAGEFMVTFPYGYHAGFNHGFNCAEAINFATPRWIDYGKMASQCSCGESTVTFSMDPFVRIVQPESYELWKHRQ
Tau fibril FP: blocks human tau fibril formation measured by polarization; K18 P301L tau heparin fibrillization, Alexa594 FP, 6 h; P10636; Potency, µM (titrated, usually from 57.7 µM), for inactives: at the top dose activity, negative = inhibition, usual class: inhibitors; 280,000 compounds, 0.39% hits; also: potency is read from the fitted curve at half-maximal effect; % is scaled to controls: 0 for no effect and ±100 for the full control effect; nearly all actives have a fitted effect of over 55% in size
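Compound effects on tau fibrillization are measured by Alexa 594 fluorescence polarization (ex 555, em 632 nm). K18 P301L tau is used at 15 uM with 0.24 uM labeled tracer, and 20 uM heparin induces aggregation over 6 hr at 37 C.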
Active calls of the source: *; [ ] = remark or other dose. Shown are actives, neighbours in structure and some others; about 3.2% of the full set was active somewhere. Unless noted, calls follow the shape of the dose curve; as a rule, active = well fitted curve in the direction sought with a large enough effect; inconclusive = small, poorly fitted or top-dose-only effect, or another doubt; inactive = no such curve, though single readings can be large; an effect the other way counts as inactive or inconclusive.

`COc1ccc(OCC(O)Cn2c(NCCO)nc3c2c(=O)n(C)c(=O)n3C)cc1` (centres undefined) gave Tau fluor counter 4%, Tau fibril ThT 2% and Tau fibril FP 2%.
Cc1ccc2nc(/C(C#N)=C\c3cc(O)ccc3[N+](=O)[O-])[nH]c2c1 was read as Tau fluor counter -27%, Tau fibril ThT 16µM*, CBFb RUNX1 block -7%, LMNA splice mod 9%[46 µM], JMJD2E inh -2% and Tau fibril FP 14%.
`Cc1ccc(C(=O)Nc2nc(=O)n(C(=O)c3ccccc3C)s2)cc1` gave Tau fluor counter -23%, Tau fibril ThT 14µM*, CBFb RUNX1 block -4%, LMNA splice mod 22%, JMJD2E inh -7% and Tau fibril FP inconclusive.
Screening CCOc1cc(/C=N/Nc2nc(-c3cccc(S(=O)(=O)N4CCCC4)c3)cs2)ccc1O returned Tau fluor counter 10µM*[quencher], Tau fibril ThT inconclusive, CBFb RUNX1 block 6%, LMNA splice mod inconclusive, JMJD2E inh 8% and Tau fibril FP 14%.
`CCOC(=O)c1sc(Nc2ccc(OCC)cc2)nc1C` gave Tau fluor counter inconclusive, Tau fibril ThT inconclusive, CBFb RUNX1 block 7%, LMNA splice mod 1%[46 µM], JMJD2E inh inconclusive and Tau fibril FP inconclusive.
For O=[N+]([O-])c1cccc(/C=N\N=C2c3ccccc3-c3ccccc32)c1O the results were Tau fluor counter inconclusive, Tau fibril ThT 5µM*, CBFb RUNX1 block 3%, LMNA splice mod -4%, JMJD2E inh -5% and Tau fibril FP 8%.
CCCCCCN1C(=O)C(O)=C(C(C)=O)C1c1ccccc1[N+](=O)[O-] (centres undefined) was read as Tau fluor counter -4%, Tau fibril ThT -2%, CBFb RUNX1 block -4%, JMJD2E inh -3% and Tau fibril FP -3%.
Oc1ccc(/C(Cc2ccc3ccccc3n2)=N\Nc2ccccc2)c(O)c1 was read as Tau fluor counter 11µM*[quencher], Tau fibril ThT 11µM*, CBFb RUNX1 block -23%, JMJD2E inh -5% and Tau fibril FP 1%.
Screening O=C1NC(=S)S/C1=C\c1ccc(SCc2ccccc2)o1 returned Tau fluor counter inconclusive, Tau fibril ThT 10µM*, CBFb RUNX1 block inconclusive, LMNA splice mod inconclusive, JMJD2E inh -1% and Tau fibril FP -6%.
For N#C/C(=C/c1ccc(N2CCOCC2)o1)c1nc2ccccc2[nH]1 the results were Tau fluor counter inconclusive, Tau fibril ThT 7.9µM*, CBFb RUNX1 block -13%, LMNA splice mod inconclusive, JMJD2E inh inconclusive and Tau fibril FP -5%.
NNc1nc2c(F)cc(F)cc2s1 was read as Tau fluor counter inconclusive, Tau fibril ThT 13µM*, CBFb RUNX1 block -22%, LMNA splice mod -16%, JMJD2E inh 0% and Tau fibril FP -5%.
For O=Nc1ccc(O)c2ncccc12 the results were Tau fluor counter -29%, Tau fibril ThT inconclusive, CBFb RUNX1 block -26%, JMJD2E inh 25µM* and Tau fibril FP inconclusive.
CCc1ccc(S(=O)(=O)N(C(=O)Oc2ccccc2)c2ccc3oc(C)c(C(=O)OC)c3c2)cc1 was read as Tau fluor counter -16%, Tau fibril ThT -2% and Tau fibril FP -3%.
`C[C@H]1Cc2c(-c3ccccc3)nc3c(c2CO1)CN(C(=O)c1cccnc1)CC3` gave Tau fluor counter -12%[11.6 µM], Tau fibril ThT -4%[11.5 µM], CBFb RUNX1 block 3%[13.1 µM], LMNA splice mod inconclusive, JMJD2E inh 6%[11.4 µM] and Tau fibril FP 0%[11.6 µM].
Screening COc1ccc(-c2nnc3n2N=C(c2ccc(OC)c(OC)c2)CS3)c(OC)c1 returned CBFb RUNX1 block 4%.
Screening Cc1ccc(C)c(NC(=O)CN(Cc2ccccc2)S(=O)(=O)c2ccc3nc(C)sc3c2)c1 returned Tau fluor counter -16%, Tau fibril ThT -8%, LMNA splice mod 3%[46 µM] and Tau fibril FP 2%.
